According to PubChem BioAssay AID847 (SRMLSC, 2007):
Screen size: about 41,000 compounds; about 190 (0.46%) were called active.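 How the source made its calls: active means viability at or below the median of all test compounds minus 3 SD, in both replicates if run twice (cut at about 45% in these data); inconclusive means duplicate replicates that disagree with each other; inactive means viability above that cutoff in every replicate.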 Only a selection was taken, and actives are over-represented in it overall.

Assay: viability loss of SK-BR-3 cells – cell-based, human, 24 h, primary screen (AID 847);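 further: 100% = median untreated cell wells and 0% = median positive control drug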
Details: SK-BR-3 viability, CellTiter-Glo ATP luminescence, at 10 µM, hits give low values

| Compound | viability |
| --- | --- |
| CCOc1ccc2nc(NCCNS(=O)(=O)c3ccccc3)c(C#N)cc2c1 | 73.4% (inactive) |
| O=S(=O)(O)c1nc2ccccc2n1Cc1ccc(Cl)cc1Cl | 98.8% (inactive) |
| CC(=O)CCS(=O)(=O)c1ccc(C)c(C)c1 | 73.8% (inactive) |
| N#Cc1c(NC(=O)CSc2nc3ccccc3c(=O)n2Cc2ccco2)sc2c1CCCC2 | 72.2% (inactive) |
| CCc1nnc(NC(=O)CSc2nnc(COc3ccc(C#N)cc3)n2-c2ccccc2)s1 | 86% (inactive) |
| C=CCSC1=C(C#N)C(c2cc(Br)c(O)c(OC)c2)CC(=O)N1 (configuration not stated) | 86.3% (inactive) |
| C=CCNC(=O)c1ccc(C)c(Br)c1 | 74.5% (inactive) |
| CC(=O)Nc1cccc2c1[n+]([O-])c(C)c(C)[n+]2[O-] | 115% (inactive) |
| Cc1cnc(NC(=O)CSc2nnc(-c3ccc(Cl)cc3Cl)n2N)s1 | 88.8% (inactive) |
| O=C(O)c1ccc(F)c(S(=O)(=O)Nc2ccccc2)c1 | 99.6% (inactive) |
| COc1ccc(C2CC(c3ccc(C)cc3)Nc3nc(N)nn32)cc1 (configuration not stated) | 102% (inactive) |
| Cc1nc(NCCN)c(C#N)c2c1COC(C)(C)C2 | 85.4% (inactive) |
| CCOC(=O)Cc1csc(NC(=O)C(C)(C)C)n1 | 89.5% (inactive) |
| COc1ccc(C(=O)Cn2nnc(-c3ccc(N4CCOCC4)cc3)n2)cc1OC | 88.3% (inactive) |
| CCN(CC)P(=O)(/C(Cl)=C\Nc1c(C)n(C)n(-c2ccccc2)c1=O)N(CC)CC | 104% (inactive) |
| COc1ccc(C2C(C#N)=C(N)Oc3n[nH]c(C)c32)cc1CN1CCN(c2ccc(F)cc2)CC1 (configuration not stated) | 67% (inactive) |
| CCn1nc(NC(=O)c2ccco2)c2cc3ccc(C)cc3nc21 | 79.8% (inactive) |
| O=C(Cn1c(-c2ccc(Cl)cc2)noc1=O)N1CCN(c2ccccc2F)CC1 | 88.1% (inactive) |
| OC(COc1ccccc1)Cn1cc(Br)cn1 (configuration not stated) | 74.7% (inactive) |
| CCOC(=O)c1nc(N)sc1C(=O)OCC | 82.9% (inactive) |
| O=C(Nc1cccc(C(=O)N2CCCC2)c1)c1ccccc1 | 91.4% (inactive) |

| Compound | viability |
| --- | --- |
| O=C(c1cccc(C(=O)N2CCc3ccccc32)n1)N1CCc2ccccc21 | 101% (inactive) |
| CC(c1ccccc1)n1c(NCCCn2ccnc2)nc2c1c(=O)[nH]c(=O)n2C (configuration not stated) | 62.8% (inactive) |
| c1ccc(-c2[nH]ncc2-c2nc3ccccc3[nH]2)cc1 | 42.9% (active) |
| Cc1ccc(S(=O)(=O)N2CCC(C(=O)N[C@@H](C)C(=O)NCCc3ccccc3)CC2)cc1 | 100% (inactive) |
| O=C1NC(c2cc3c(cc2Cl)OCO3)Oc2ccccc21 (configuration not stated) | 110% (inactive) |
| O=C(CSc1nnc(Cc2ccccc2)n1-c1ccccc1)N1CCOCC1 | 87.4% (inactive) |
| Cc1cc(C)cc(NC(=O)N2CCC(NC(=O)c3ccc(F)cc3)CC2)c1 | 103% (inactive) |
| Cc1cc(C)n2nc(C(=O)Oc3ccc4c(c3)OCO4)nc2n1 | 86.1% (inactive) |
| CCc1nc2oc3ccccc3c(=O)c2c(=O)n1Cc1ccc(OC)cc1 | 84.3% (inactive) |
| CS(=O)(=O)N1CCN(C(=O)c2cc3ccccc3oc2=O)CC1 | 82.4% (inactive) |
| CCc1ccccc1NC(=O)CSc1nnc([C@@H](NC(=O)OC(C)(C)C)C(C)CC)o1 (some centres not stated) | 89.6% (inactive) |
| O=C1Nc2ccccc2C12Nc1ccccc1S2 (configuration not stated) | 75.9% (inactive) |
| CC(=O)Oc1cccc(N2C(=O)C3CC=C(Cl)CC3C2=O)c1 (configuration not stated) | 73.3% (inactive) |
| CCOc1cc(/C=N/O)cc(Br)c1OC | 90.1% (inactive) |
| CCOC(=O)CCc1c(C)c2ccc(OCc3nn[nH]n3)c(C)c2oc1=O | 91.2% (inactive) |
| CSc1nsc(SC)c1NC(=O)OC1CCCCC1 | 106% (inactive) |
| CSCC[C@H](NC(=O)NCCc1ccc(F)cc1)C(=O)O | 79.6% (inactive) |
| O=C(OC(C(=O)NC1CCCC1)c1ccc(F)cc1)c1ccno1 (configuration not stated) | 107% (inactive) |
| COc1ccc(Br)cc1/C=N/n1c(C)nnc1C | 96.9% (inactive) |
| CSc1nc(O)c(Cc2ccccc2)c(=O)[nH]1 | 88.2% (inactive) |
| Cn1nnnc1SCC(=O)N1CCN(Cc2ccccc2)CC1 | 103% (inactive) |

| Compound | viability |
| --- | --- |
| CCOC(=O)N1CCN(C(=O)CN(c2ccc(C)c(C)c2)S(=O)(=O)c2ccccc2)CC1 | 124% (inactive) |
| O=C(CSc1nnnn1-c1ccc2c(c1)CCC2)Nc1ccc2c(c1)OCCO2 | 86.1% (inactive) |
| CCOc1cccc(-c2nn3c(-c4ccccn4)nnc3s2)c1 | 116% (inactive) |
| O.O.O.O=S(=O)([O-])OC[C@H]1O[C@@H](O[C@]2(COS(=O)(=O)[O-])O[C@H](OS(=O)(=O)[O-])[C@@H](OS(=O)(=O)[O-])[C@@H]2OS(=O)(=O)[O-])[C@H](OS(=O)(=O)[O-])[C@@H](OS(=O)(=O)[O-])[C@@H]1OS(=O)(=O)[O-].[Al] | 89.7% (inactive) |
| C=CCC(NCCCO)c1cccc(OC)c1OC (configuration not stated) | 107% (inactive) |
| c1cnc(NC2C3CC4CC(C3)CC2C4)nc1 (configuration not stated) | 98.3% (inactive) |
| O=C(CSc1nc(-c2ccco2)cc(C(F)(F)F)n1)N1CCc2ccccc2C1 | 113% (inactive) |
| COC(=O)c1cn(-c2ccccc2)nc1-c1cccnc1 | 119% (inactive) |
| Cc1cc(NC(=O)CCC2COc3ccccc3O2)no1 (configuration not stated) | 94.5% (inactive) |
| CC1(C)CC(=O)C(C2=NC(C)(C)Cc3ccccc32)=C(O)C1 | 99.5% (inactive) |
| Cc1cc(C)c(NC(=O)CS(=O)CC(=O)Nc2cccnc2)c(C)c1 (configuration not stated) | 79.8% (inactive) |
| O=C(Nc1ccon1)c1sc2ccccc2c1Cl | 122% (inactive) |
| COc1ccc(N2CC(C)Cn3c2nc2c3c(=O)n(Cc3ccccc3F)c(=O)n2C)c(OC)c1 (configuration not stated) | 89.5% (inactive) |
| CCOC(=O)C1CCCN(C(=O)c2cncc(Br)c2)C1 (configuration not stated) | 89.5% (inactive) |
| COC(=O)c1ccccc1NC(=O)CSc1ccccn1 | 81.2% (inactive) |
| CCN1C(=O)CS/C1=N\c1nccs1 | 96% (inactive) |
| Cc1ccc(N(CC(O)CN2CCCC2)S(=O)(=O)c2ccccc2)cc1 (configuration not stated) | 84.9% (inactive) |
| Cc1ccc(C)c(NC(=O)C2CCCN2C(=O)OC(C)(C)C)c1 (configuration not stated) | 102% (inactive) |
| CC(=O)N(CN1C(=O)C2CC=CCC2C1=O)c1cccc(Cl)c1 (configuration not stated) | 102% (inactive) |
| CCCC(NS(=O)(=O)c1ccc(OC)cc1)C(=O)O (configuration not stated) | 97.5% (inactive) |
